Source: PubChem
Hits are enriched below; roughly 19% of the tested compounds scored in any of these assays.
Cycloheximide cs: Cycloheximide Counterscreen for Small Molecule Inhibitors of Shiga Toxin; cell reporter, cycloheximide protein synthesis inhibition counterscreen; max response, %; hit rate 12% among 300,000; AID 2314, 2010; in the data active = max response mostly above about 13%, no sharp cut-off; inactive = mostly below about 14%; note: read at 38.3 µM for the half of the compounds with a filed dose; 0% is about no effect
SARS PLP yeast: qHTS of Yeast-based Assay for SARS-CoV PLP. S. cerevisiae expressing SARS-CoV PLpro, growth rescue. Potency, µM (doses to about 32.9 µM), inactives show at the highest dose activity, positive = growth rescue, usual class: activators. hit rate 0.19% among 330,000; calls by dose curve; note: potency is the fitted concentration of half-maximal effect; 0% is about no effect; nearly all actives have a fitted effect of over 55% in size
AMA1 RON2 block: qHTS for Inhibitors of AMA1-RON; Towards Development of Antimalarial Drug Lead: Primary Screen | AlphaScreen AMA1-biotinylated RON2 peptide binding | Potency, µM (highest dose often 58.2 µM), inactives show top-dose activity change, negative = inhibition, usual class: inhibitors | hit rate 0.2% among 360,000;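 note: potency is the fitted concentration of half-maximal effect; 0% = vehicle wells and -100% = peptide control; nearly all actives have a fitted effect of over 45% in size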
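AMA1 (3D7) with his tag at 25 nM final met compounds first, then biotinylated RON2 peptide at 25 nM; detection used donor plus acceptor beads, 10 µg/mL apiece, read by AlphaScreen after 30 min at room temperature.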
Pf growth 96h: Primary qHTS for delayed death inhibitors of the malarial parasite plastid, 96 hour incubation. hit rate 6.9% among 320,000. Potency, µM (series often up to 28.7 µM), for the others: at the top dose activity change, negative = inhibition, usual class: inhibitors. P. falciparum luciferase reporter growth, 96 h. AID 504834, 2011; note: potency is the fitted concentration of half-maximal effect; % is set by controls: 0 for no effect and ±100 for the full control effect
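Readout is luminescence from an integrated firefly luciferase in P. falciparum. Red cells, 2% hematocrit and 0.05% parasitemia final, were cultured with compound through two parasite generations (96 hours) at 37 C, 5% CO2.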
Shiga inhibitor: A qHTS for Small Molecule Inhibitors of Shiga Toxin. inhibition, % at 38.7 µM. AID 2315, 2010. hit rate 9.2% among 290,000. Vero cells, Shiga toxin protein synthesis inhibition reporter; in the data active = inhibition mostly above about 28%, no sharp cut-off; inactive = mostly below about 43%; note: 0% is about no effect
Pf growth 48h: Primary qHTS for delayed death inhibitors of the malarial parasite plastid, 48 hour incubation; P. falciparum luciferase growth in erythrocytes, 48 h; Potency, µM (doses to about 28.7 µM), for inactives: top-dose activity change, negative = inhibition, most hits filed as inhibitors; AID 504832, 2011; hit rate 5.9% among 310,000; note: potency is the fitted concentration of half-maximal effect; % is set by controls: 0 for no effect and ±100 for the full control effect
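Luminescence readout; reporter = integrated firefly luciferase in P. falciparum. RBC culture at 2% hematocrit, 0.1% parasitemia final, 37 C/5% CO2; decreased signal taken as growth inhibition.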
Active calls of the source: *; [ ] = another dose, or the depositor's remark. Unless noted, calls come from the whole dose curve; as a rule, active = well fitted curve in the direction sought with a large enough effect; inconclusive = small, poorly fitted or top-dose-only effect, or another doubt; inactive = no such curve, though single readings can be large; an effect the other way counts as inactive or inconclusive.

How did COC(=O)c1ccc(C(=O)N2CCCCCC2(C)C(=O)NC(C)C)cc1 (configuration not stated) do in these assays?
AMA1 RON2 block: -8%

How did C=C(C)COc1ccc(-c2[nH]ncc2-c2ccc(OC)cc2)c(O)c1 do in these assays?
Cycloheximide cs: 1; SARS PLP yeast: -11%; AMA1 RON2 block: 79%; Pf growth 96h: inconclusive; Shiga inhibitor: -15; Pf growth 48h: inconclusive

How did Cn1nnnc1SCC(=O)Nc1ccccc1N1CCCCC1 do in these assays?
Cycloheximide cs: -1; SARS PLP yeast: 3%; AMA1 RON2 block: -5%; Pf growth 96h: -6%; Shiga inhibitor: -3; Pf growth 48h: -15%

Results for Cc1noc(C)c1NC(=O)N(C)C[C@@H]1Oc2ccc(NC(=O)C3CCCCC3)cc2C(=O)N([C@@H](C)CO)C[C@H]1C ?
SARS PLP yeast: 1%; AMA1 RON2 block: 1%

What do the screens show for `Cc1cc2c(=O)cc(-c3ccccc3)oc2c(C(=O)O)c1C`?
AMA1 RON2 block: 2%

How did CCc1ccc(-c2cc(C)no2)cc1S(=O)(=O)NCCc1ccc(OC)c(OC)c1 do in these assays?
Cycloheximide cs: 1; SARS PLP yeast: 0%; AMA1 RON2 block: 0%; Pf growth 96h: 12µM*; Shiga inhibitor: -1; Pf growth 48h: 0%

What do the screens show for `CCc1cccc2c1NC(=O)[C@]21[C@@H]2C(=O)N(Cc3ccccc3)C(=O)[C@@H]2[C@@H]2CCCN21`?
Cycloheximide cs: 1; SARS PLP yeast: -1%; AMA1 RON2 block: -11%; Pf growth 96h: -2%[5.75 µM]; Shiga inhibitor: -20; Pf growth 48h: 9.3µM*

Results for O=C(COC(=O)c1ccccc1SCC(=O)N1CCCC1)NCc1ccccc1 ?
SARS PLP yeast: 2%; AMA1 RON2 block: 2%; Pf growth 96h: 6%; Pf growth 48h: inconclusive

How did Cc1ccc([N+](=O)[O-])cc1NC(=O)c1cccs1 do in these assays?
Cycloheximide cs: 1; SARS PLP yeast: -7%; AMA1 RON2 block: 5%; Pf growth 96h: 8%; Shiga inhibitor: -11; Pf growth 48h: 6%

What do the screens show for `CCOC(=O)N1CCC(N(CCN(C)C)C(=S)Nc2ccc(Oc3ccccc3)cc2)CC1`?
Cycloheximide cs: 8; SARS PLP yeast: 0%; AMA1 RON2 block: 15%; Pf growth 96h: -84%; Shiga inhibitor: -11; Pf growth 48h: -10%

How did COc1cccc(C2=CC(c3ccc(OC)c(OC)c3OC)n3nnnc3N2)c1 (configuration not stated) do in these assays?
Cycloheximide cs: 35*; SARS PLP yeast: 22%; AMA1 RON2 block: 2%; Pf growth 96h: 18%; Shiga inhibitor: 92*; Pf growth 48h: 18%

How did COC(=O)c1sccc1S(=O)(=O)Nc1ccc(N2CCCCC2)cc1 do in these assays?
Cycloheximide cs: 8; SARS PLP yeast: 0%; AMA1 RON2 block: 14µM*; Pf growth 96h: inconclusive; Shiga inhibitor: -7; Pf growth 48h: inconclusive

Results for COc1ccccc1Nc1nc(N)nc(CSC(=S)N2CCCCC2C)n1 (configuration not stated) ?
Cycloheximide cs: 43*; SARS PLP yeast: 13µM*; AMA1 RON2 block: 9%[2.32 µM]; Pf growth 96h: inconclusive; Shiga inhibitor: 43*; Pf growth 48h: inconclusive

What do the screens show for `O=C(/C=C/c1ccccc1)Nc1cccc(C(=O)O)c1`?
Cycloheximide cs: 35*; SARS PLP yeast: -1%; AMA1 RON2 block: 8%; Pf growth 96h: inconclusive; Shiga inhibitor: 24*; Pf growth 48h: 0.26µM*

What do the screens show for `COC(=O)CN(c1ccc(C(C)C)cc1)S(=O)(=O)c1c(C)[nH]c(=O)[nH]c1=O`?
Cycloheximide cs: -4; SARS PLP yeast: -5%; AMA1 RON2 block: 5%; Pf growth 96h: 9.3µM*; Shiga inhibitor: -22

What do the screens show for `O=C(CSc1ccccc1C(=O)O)c1ccccc1`?
Cycloheximide cs: 7; SARS PLP yeast: 29%; AMA1 RON2 block: -2%; Pf growth 96h: 28%; Shiga inhibitor: 21; Pf growth 48h: 51%

What do the screens show for `CC(=O)c1ccccc1NS(=O)(=O)c1ccc2c(c1)CC(=O)N2`?
SARS PLP yeast: 0%; AMA1 RON2 block: -2%; Pf growth 96h: 4.7µM*; Pf growth 48h: inconclusive
